Test results taken from the supplement of paper PMC10849652.
The full data set covers some 7,900 targets. This sample favours those with a hit. About 0.6% of all pairs of compound and target were hits. A number with no mark means an inactive call.

Columns and labels:
Experiment in all cases: log2 fold change, soluble protein after heating vs DMSO (PISA); higher = thermal stabilisation; K562 cells, 10 uM, 30 min; active = over 0.2 and 3.5 SD of the protein, either way, in both replicates (recomputed)
saracatinib = compound: CN1CCN(CCOc2cc(OC3CCOCC3)c3c(Nc4c(Cl)ccc5c4OCO5)ncnc3c2)CC1 [saracatinib]
Procedure, shortened: (§1)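 For each measurement, 10 μM compound was applied for 30 min to K562 cells at 2×10^6 cells/mL. Aliquots were heated for 3 min across 48°C-58°C, pooled, and extracted in PBS with 0.5% NP-40 at 4°C; the supernatant after 21,000xg for 90 min was soluble protein. This was quantified by TMTpro 16plex LC-MS/MS with channel sums equalised, and thermal stability was reported relative to control samples from duplicates, on a log2 fold-change scale.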

sotrastaurin = compound: CN1CCN(c2nc(C3=C(c4c[nH]c5ccccc45)C(=O)NC3=O)c3ccccc3n2)CC1 [sotrastaurin]
Procedure, shortened: as §1

alvocidib = compound: CN1CC[C@H](c2c(O)cc(O)c3c(=O)cc(-c4ccccc4Cl)oc23)[C@H](O)C1 [alvocidib]
Procedure, shortened: as §1

Tubastatin A = compound: CN1CCc2c(c3ccccc3n2Cc2ccc(C(=O)NO)cc2)C1 [Tubastatin A]
Procedure, shortened: as §1

[1] = compound: CNC(=O)C1=CC=CC=C1NC2=NC(=NC=C2Cl)NC3=C(C=C(C=C3)N4CCOCC4)OC
Procedure, shortened: as §1

defactinib = compound: CNC(=O)c1ccc(Nc2ncc(C(F)(F)F)c(NCc3nccnc3N(C)S(C)(=O)=O)n2)cc1 [defactinib]
Procedure, shortened: as §1

rucaparib = compound: CNCc1ccc(-c2[nH]c3cc(F)cc4c3c2CCNC4=O)cc1 [rucaparib]
Procedure, shortened: as §1

[2] = compound: CNc1nc(-c2ccc3c(N)n[nH]c3c2)cc(N2C[C@@H](C(=O)NC3CCCCC3)CC[C@H]2C)n1
Procedure, shortened: as §1

encorafenib = compound: COC(=O)N[C@@H](C)CNc1nccc(-c2cn(C(C)C)nc2-c2cc(Cl)cc(NS(C)(=O)=O)c2F)n1 [encorafenib]
Procedure, shortened: as §1

[3] = compound: COC(=O)[C@H](CCSC)NC(=O)C1=C(C=C(C=C1)NC[C@H](CS)N)C2=CC=CC=C2
Procedure, shortened: as §1

[4] = compound: COC1=CC=C(C=C1)CN2C=CC3=C2C=C(C=C3)C(=O)NO
Procedure, shortened: as §1

filanesib = compound: CON(C)C(=O)N1N=C(c2cc(F)ccc2F)S[C@@]1(CCCN)c1ccccc1 [filanesib]
Procedure, shortened: as §1

zotarolimus = compound: CO[C@H]1C[C@@H]2CC[C@@H](C)[C@@](O)(O2)C(=O)C(=O)N2CCCC[C@H]2C(=O)O[C@H]([C@H](C)C[C@@H]2CC[C@H](n3cnnn3)[C@H](OC)C2)CC(=O)[C@H](C)/C=C(\C)[C@@H](O)[C@@H](OC)C(=O)[C@H](C)C[C@H](C)/C=C/C=C/C=C/1C [zotarolimus]
Procedure, shortened: as §1

idasanutlin = compound: COc1cc(C(=O)O)ccc1NC(=O)[C@@H]1N[C@@H](CC(C)(C)C)[C@](C#N)(c2ccc(Cl)cc2F)[C@H]1c1cccc(Cl)c1F [idasanutlin]
Procedure, shortened: as §1

alisertib = compound: COc1cc(Nc2ncc3c(n2)-c2ccc(Cl)cc2C(c2c(F)cccc2OC)=NC3)ccc1C(=O)O [alisertib]
Procedure, shortened: as §1

[5] = compound: COc1cc2nc(-c3cc(F)ccc3O)nc(N[C@@H]3CNC[C@H]3C(C)(C)O)c2cc1OC
Procedure, shortened: as §1

gefitinib = compound: COc1cc2ncnc(Nc3ccc(F)c(Cl)c3)c2cc1OCCCN1CCOCC1 [gefitinib]
Procedure, shortened: as §1

[6] = compound: COc1cccc2cc(-c3nc([C@H]4CC[C@H](C(=O)O)CC4)n4ncnc(N)c34)[nH]c12
Procedure, shortened: as §1

lapatinib = compound: CS(=O)(=O)CCNCc1ccc(-c2ccc3ncnc(Nc4ccc(OCc5cccc(F)c5)c(Cl)c4)c3c2)o1 [lapatinib]
Procedure, shortened: as §1

pictilisib = compound: CS(=O)(=O)N1CCN(Cc2cc3nc(-c4cccc5[nH]ncc45)nc(N4CCOCC4)c3s2)CC1 [pictilisib]
Procedure, shortened: as §1

UniProt Q12974, sequence (Q12974 whole entry, looked up): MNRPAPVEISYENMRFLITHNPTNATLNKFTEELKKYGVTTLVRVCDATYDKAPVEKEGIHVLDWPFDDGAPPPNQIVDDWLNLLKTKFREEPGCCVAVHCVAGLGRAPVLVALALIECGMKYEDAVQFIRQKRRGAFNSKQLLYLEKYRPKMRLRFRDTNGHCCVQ
UniProt Q14671, sequence (Q14671 whole entry, looked up): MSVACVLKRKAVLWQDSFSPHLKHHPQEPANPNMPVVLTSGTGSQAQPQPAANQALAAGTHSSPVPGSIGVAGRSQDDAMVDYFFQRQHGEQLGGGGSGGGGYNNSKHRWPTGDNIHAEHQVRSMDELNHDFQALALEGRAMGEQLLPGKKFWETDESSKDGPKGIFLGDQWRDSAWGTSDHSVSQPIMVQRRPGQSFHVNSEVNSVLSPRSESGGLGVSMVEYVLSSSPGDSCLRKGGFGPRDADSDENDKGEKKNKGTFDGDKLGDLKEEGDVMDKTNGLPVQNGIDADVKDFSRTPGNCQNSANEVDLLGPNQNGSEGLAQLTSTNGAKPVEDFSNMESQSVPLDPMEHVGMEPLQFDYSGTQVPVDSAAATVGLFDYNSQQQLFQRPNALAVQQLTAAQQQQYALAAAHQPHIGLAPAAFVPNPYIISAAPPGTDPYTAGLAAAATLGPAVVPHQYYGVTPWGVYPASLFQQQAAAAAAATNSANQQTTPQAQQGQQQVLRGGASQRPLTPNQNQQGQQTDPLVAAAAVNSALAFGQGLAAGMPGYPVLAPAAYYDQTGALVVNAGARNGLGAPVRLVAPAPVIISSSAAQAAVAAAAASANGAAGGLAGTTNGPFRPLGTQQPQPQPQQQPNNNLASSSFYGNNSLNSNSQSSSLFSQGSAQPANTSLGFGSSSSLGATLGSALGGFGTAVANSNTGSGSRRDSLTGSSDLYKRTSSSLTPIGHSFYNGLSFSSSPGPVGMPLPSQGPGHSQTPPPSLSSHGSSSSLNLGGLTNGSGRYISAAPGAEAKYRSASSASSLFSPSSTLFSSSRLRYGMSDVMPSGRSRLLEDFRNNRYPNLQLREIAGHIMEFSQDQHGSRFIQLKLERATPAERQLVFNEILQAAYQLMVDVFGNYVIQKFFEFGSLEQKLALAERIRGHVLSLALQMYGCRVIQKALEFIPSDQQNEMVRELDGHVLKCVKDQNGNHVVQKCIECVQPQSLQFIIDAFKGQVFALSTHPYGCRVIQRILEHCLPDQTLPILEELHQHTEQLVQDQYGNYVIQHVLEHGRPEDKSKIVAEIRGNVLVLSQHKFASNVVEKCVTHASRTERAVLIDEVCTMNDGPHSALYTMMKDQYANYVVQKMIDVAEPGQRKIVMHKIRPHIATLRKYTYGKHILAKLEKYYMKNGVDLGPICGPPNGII
UniProt P41247, sequence (P41247 whole entry, looked up): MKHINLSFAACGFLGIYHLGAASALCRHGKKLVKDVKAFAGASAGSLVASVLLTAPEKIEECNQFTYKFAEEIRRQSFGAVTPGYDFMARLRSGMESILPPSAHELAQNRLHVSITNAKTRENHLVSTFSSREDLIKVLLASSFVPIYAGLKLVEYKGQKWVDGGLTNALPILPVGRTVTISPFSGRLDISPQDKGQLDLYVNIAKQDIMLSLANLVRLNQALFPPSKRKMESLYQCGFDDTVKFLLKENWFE
UniProt Q8N165, sequence (Q8N165 whole entry, looked up): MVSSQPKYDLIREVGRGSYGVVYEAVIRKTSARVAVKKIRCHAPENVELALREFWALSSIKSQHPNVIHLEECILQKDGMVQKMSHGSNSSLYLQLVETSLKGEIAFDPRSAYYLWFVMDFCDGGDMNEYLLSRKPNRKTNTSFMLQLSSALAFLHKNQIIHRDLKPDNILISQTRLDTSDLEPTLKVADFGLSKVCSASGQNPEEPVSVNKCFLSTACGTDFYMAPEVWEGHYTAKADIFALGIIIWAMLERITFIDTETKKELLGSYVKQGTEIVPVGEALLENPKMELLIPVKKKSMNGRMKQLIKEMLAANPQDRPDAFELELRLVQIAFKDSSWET
UniProt O15162, sequence (O15162 whole entry, looked up): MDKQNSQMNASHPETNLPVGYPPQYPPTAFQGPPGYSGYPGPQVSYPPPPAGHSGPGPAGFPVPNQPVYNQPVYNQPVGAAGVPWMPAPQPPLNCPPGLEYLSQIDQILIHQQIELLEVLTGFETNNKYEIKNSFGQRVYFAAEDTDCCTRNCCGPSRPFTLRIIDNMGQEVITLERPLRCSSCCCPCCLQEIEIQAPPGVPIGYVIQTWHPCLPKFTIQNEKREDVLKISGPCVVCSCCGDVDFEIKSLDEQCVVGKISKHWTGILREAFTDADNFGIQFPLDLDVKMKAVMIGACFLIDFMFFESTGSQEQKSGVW
UniProt Q8WUK0, sequence (Q8WUK0 whole entry, looked up): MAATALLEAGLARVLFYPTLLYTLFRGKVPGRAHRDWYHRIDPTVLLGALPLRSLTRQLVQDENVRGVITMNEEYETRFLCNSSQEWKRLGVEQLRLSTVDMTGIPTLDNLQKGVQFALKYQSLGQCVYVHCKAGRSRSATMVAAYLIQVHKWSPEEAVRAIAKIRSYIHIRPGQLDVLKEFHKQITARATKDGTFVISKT
UniProt Q15121, sequence (Q15121 whole entry, looked up): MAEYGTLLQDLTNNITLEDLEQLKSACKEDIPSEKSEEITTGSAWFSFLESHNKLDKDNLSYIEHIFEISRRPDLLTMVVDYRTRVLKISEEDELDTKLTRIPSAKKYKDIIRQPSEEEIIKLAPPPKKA
UniProt O95453, sequence (O95453 whole entry, looked up): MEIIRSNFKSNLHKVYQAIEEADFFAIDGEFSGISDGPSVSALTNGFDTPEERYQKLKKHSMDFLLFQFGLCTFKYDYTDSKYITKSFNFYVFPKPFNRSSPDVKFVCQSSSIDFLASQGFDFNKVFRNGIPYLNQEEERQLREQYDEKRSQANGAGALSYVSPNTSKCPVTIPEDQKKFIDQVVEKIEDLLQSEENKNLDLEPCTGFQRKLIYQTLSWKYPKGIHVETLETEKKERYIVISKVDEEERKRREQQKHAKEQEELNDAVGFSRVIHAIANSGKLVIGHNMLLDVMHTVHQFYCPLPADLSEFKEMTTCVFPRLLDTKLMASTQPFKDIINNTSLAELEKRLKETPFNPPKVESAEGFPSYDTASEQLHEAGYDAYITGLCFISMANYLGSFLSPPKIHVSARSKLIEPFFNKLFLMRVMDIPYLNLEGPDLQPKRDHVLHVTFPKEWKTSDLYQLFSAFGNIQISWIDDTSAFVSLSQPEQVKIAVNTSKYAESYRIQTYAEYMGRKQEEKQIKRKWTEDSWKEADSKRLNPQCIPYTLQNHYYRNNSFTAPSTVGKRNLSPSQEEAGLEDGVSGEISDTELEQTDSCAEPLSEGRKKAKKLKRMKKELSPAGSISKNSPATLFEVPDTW
UniProt Q16401, sequence (Q16401 whole entry, looked up): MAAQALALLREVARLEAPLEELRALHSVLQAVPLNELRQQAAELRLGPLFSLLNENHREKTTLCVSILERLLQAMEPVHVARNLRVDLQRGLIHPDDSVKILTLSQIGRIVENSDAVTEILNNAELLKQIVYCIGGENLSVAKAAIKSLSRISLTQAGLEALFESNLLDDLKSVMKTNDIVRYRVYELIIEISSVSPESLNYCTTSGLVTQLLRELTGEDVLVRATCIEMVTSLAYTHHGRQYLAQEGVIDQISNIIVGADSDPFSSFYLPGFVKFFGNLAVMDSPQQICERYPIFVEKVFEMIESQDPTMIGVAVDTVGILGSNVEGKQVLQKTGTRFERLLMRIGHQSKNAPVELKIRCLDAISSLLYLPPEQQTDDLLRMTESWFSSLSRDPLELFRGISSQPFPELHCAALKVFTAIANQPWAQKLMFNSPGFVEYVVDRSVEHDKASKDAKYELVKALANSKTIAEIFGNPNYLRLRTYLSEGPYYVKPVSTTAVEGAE
UniProt Q05655, sequence (Q05655 whole entry, looked up): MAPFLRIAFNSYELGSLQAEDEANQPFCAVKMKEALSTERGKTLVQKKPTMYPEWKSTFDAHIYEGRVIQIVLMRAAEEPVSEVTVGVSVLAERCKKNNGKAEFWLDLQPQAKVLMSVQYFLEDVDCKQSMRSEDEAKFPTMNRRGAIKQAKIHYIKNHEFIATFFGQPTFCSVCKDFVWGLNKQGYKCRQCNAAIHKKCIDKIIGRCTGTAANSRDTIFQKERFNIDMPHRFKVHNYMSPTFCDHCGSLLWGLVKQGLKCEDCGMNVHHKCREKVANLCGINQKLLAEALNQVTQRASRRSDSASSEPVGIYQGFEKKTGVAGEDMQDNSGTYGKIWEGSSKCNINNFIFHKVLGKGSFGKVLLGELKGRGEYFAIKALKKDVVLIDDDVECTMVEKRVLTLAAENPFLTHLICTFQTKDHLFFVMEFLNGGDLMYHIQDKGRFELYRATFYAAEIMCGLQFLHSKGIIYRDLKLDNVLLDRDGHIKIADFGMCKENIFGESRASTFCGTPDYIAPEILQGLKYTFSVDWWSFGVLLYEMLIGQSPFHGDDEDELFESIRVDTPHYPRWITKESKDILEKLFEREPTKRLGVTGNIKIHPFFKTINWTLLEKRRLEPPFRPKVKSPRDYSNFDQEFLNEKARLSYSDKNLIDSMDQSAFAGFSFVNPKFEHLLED
UniProt P10644, sequence (P10644 whole entry, looked up): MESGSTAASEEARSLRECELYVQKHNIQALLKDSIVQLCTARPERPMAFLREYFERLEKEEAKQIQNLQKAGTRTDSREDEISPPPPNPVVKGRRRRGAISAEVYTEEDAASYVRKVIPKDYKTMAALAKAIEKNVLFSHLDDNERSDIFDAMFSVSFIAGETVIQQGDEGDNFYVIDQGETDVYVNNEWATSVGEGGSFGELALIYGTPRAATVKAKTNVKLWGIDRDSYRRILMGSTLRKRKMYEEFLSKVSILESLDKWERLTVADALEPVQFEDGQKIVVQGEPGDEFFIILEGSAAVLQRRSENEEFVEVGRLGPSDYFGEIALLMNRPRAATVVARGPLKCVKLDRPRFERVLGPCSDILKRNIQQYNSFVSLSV
UniProt P06454, sequence (P06454 whole entry, looked up): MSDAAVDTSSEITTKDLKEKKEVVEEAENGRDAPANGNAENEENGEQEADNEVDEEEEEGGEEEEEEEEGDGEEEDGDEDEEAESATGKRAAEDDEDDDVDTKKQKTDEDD

| Target | log2 fold change (saracatinib) | log2 fold change (sotrastaurin) | log2 fold change (alvocidib) | log2 fold change (Tubastatin A) | log2 fold change [1] | log2 fold change (defactinib) | log2 fold change (rucaparib) | log2 fold change [2] | log2 fold change (encorafenib) | log2 fold change [3] | log2 fold change [4] | log2 fold change (filanesib) | log2 fold change (zotarolimus) | log2 fold change (idasanutlin) | log2 fold change (alisertib) | log2 fold change [5] | log2 fold change (gefitinib) | log2 fold change [6] | log2 fold change (lapatinib) | log2 fold change (pictilisib) |
| --- | --- | --- | --- | --- | --- | --- | --- | --- | --- | --- | --- | --- | --- | --- | --- | --- | --- | --- | --- | --- |
| PUM1 isoform 3 (UniProt Q14671) | -0.01 | -0.023 | -0.059 | 0.004 | -0.019 | -0.078 | 0.082 | -0.039 | -0.01 | 0.001 | -0.003 | 0.007 | -0.023 | 0.006 | -0.039 | -0.025 | 0.025 | -0.002 | 0.004 | -0.012 |
| PARN (UniProt O95453) | -0.013 | -0.008 | -0.118 | -0.017 | 0.02 | -0.141 | 0.079 | -0.022 | 0.04 | 0.014 | 0.001 | -0.015 | -0.009 | -0.028 | 0.001 | 0.051 | -0.009 | 0.04 | -0.028 | -0.036 |
| PRKCD (UniProt Q05655) | -0.026 | -0.256 (active) | -0.1 | -0.007 | 0.002 | -0.002 | -0.031 | -0.033 | -0.029 | -0.024 | -0.019 | -0.004 | 0.032 | -0.017 | 0.037 | -0.003 | -0.002 | 0.074 | 0.02 | 0.026 |
| POLR2M (UniProt Q6EEV4) | 0.011 | -0.015 | -0.178 | -0.131 | 0.097 | -0.081 | -0.145 | -0.084 | -0.047 | 0.026 | -0.046 | 0.076 | 0.034 | 0.046 | -0.144 | -0.063 | 0.076 | -0.033 | -0.084 | – |
| PNPLA4 (UniProt P41247) | -0.267 | -0.091 | -0.02 | 0.007 | 0.058 | -0.047 | 0 | 0.17 | -0.343 | -0.011 | 0.041 | -0.184 | -0.142 | 0.003 | 0.026 | -0.133 | 0.015 | 0.113 | -0.049 | – |
| PDIK1L (UniProt Q8N165) | -0.062 | 0.019 | -0.087 | 0.063 | 0.192 | 0.014 | 0.111 | -0.064 | -0.022 | -0.115 | -0.014 | 0.112 | -0.059 | 0.001 | 0.099 | -0.127 | 0.012 | 0.092 | 0.086 | – |
| PLSCR1 (UniProt O15162) | 0.052 | 0.024 | 0.003 | 0.025 | -0.058 | 0.006 | -0.015 | 0.082 | -0.006 | 0.006 | -0.017 | 0.01 | -0.012 | 0.033 | -0.006 | -0.046 | 0.016 | 0.145 | 0.051 | 0.037 |
| PSMD5 (UniProt Q16401) | 0.019 | -0.014 | -0.047 | -0.037 | 0.016 | -0.049 | -0.045 | -0.028 | 0.008 | 0.031 | 0.024 | -0.046 | 0.013 | -0.055 | -0.055 | -0.017 | -0.013 | 0 | 0.017 | -0.017 |
| PRKAR1A (UniProt P10644) | -0.067 | 0.105 | 0.121 | 0.007 | 0.366 | 0.14 | 0.13 | 0.005 | 0.073 | -0.069 | 0.079 | 0.042 | 0.046 | -0.045 | -0.075 | 0.131 | 0.046 | -0.132 | 0 | 0.206 |
| PTP4A2 (UniProt Q12974) | -0.038 | 0.107 | -0.332 (active) | 0.057 | -0.1 | -0.213 | -0.143 | -0.066 | 0.008 | 0.117 | 0.078 | -0.062 | -0.022 | -0.079 | -0.055 | 0.033 | -0.007 | -0.11 | -0.078 | – |
| PEA15 isoform 2 (UniProt Q15121) | 0.05 | -0.02 | -0.061 | -0.009 | -0.147 | -0.026 | -0.037 | 0.009 | 0.035 | 0.034 | 0.011 | -0.079 | 0.05 | -0.02 | -0.047 | -0.009 | 0 | -0.015 | -0.003 | 0.03 |
| POLR2G (UniProt P62487) | 0.041 | -0.016 | 0.328 (active) | -0.045 | 0.003 | 0.154 | 0.039 | 0.042 | -0.016 | -0.03 | 0.039 | -0.014 | -0.046 | -0.006 | -0.054 | 0.127 | 0.001 | 0.106 | -0.022 | 0.109 |
| PRKAB2 (UniProt O43741) | -0.064 | -0.077 | -0.094 | 0.039 | -0.159 | -0.084 | -0.371 | -0.022 | 0.118 | -0.036 | 0.038 | -0.167 | 0.109 | 0.14 | 0.053 | -0.074 | 0.004 | 0.057 | 0.131 | 0.111 |
| PTRHD1 (UniProt Q6GMV3) | -0.057 | 0.061 | -0.062 | 0.052 | 0.025 | 0 | -0.015 | -0.022 | -0.064 | 0.003 | -0.051 | 0.065 | -0.008 | 0.042 | -0.103 | -0.025 | 0.085 | 0.068 | -0.061 | 0.02 |
| PTPMT1 (UniProt Q8WUK0) | -0.037 | -0.059 | -0.008 | -0.063 | 0.027 | -0.07 | -0.118 | -0.019 | 0.044 | 0.045 | -0.084 | -0.26 | -0.027 | -0.002 | 0.006 | -0.327 (active) | -0.021 | 0.034 | -0.064 | 0.02 |
| PTMA (UniProt P06454) | 0.016 | -0.026 | -0.034 | 0.098 | -0.07 | -0.108 | 0.02 | 0.01 | -0.05 | -0.059 | 0.118 | -0.093 | -0.054 | -0.045 | -0.596 (active) | -0.049 | 0.029 | 0.043 | -0.016 | 0.001 |
